Data as given in PubChem BioAssay AID1159580 (chemical genetic matrix, 2015).
In all, about 5,500 compounds went through this assay and about 2,000 (36%) were called active. Another 18% or so got no clear call; they are omitted. No stated cut-off is given here; in the data, active means normalized growth mostly below about 0.91 (no sharp cut-off); inconclusive means no clear call, values can overlap the other calls; inactive means mostly above about 0.92. Some of the results follow.

Assay: chemical genetic growth profiling, strain panel (AID 1159580);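 further: tested at 20 µM; growth read once vehicle control cultures reached saturation at 30 °C; 1 = growth at the plate median or of vehicle wells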
Conditions: S. cerevisiae deletion strains, growth OD

Measured: normalized growth

O=C(O)c1ccccc1
inactive: locus YAL021C, strain ccr4, stronger effect = lower value 0.97 | locus YAL026C, strain drs2, stronger effect = lower value 0.962 | locus YAL030W, strain snc1, stronger effect = lower value 0.977 | locus YBL061C, strain skt5, stronger effect = lower value 0.975 | locus YBR009C, strain hhf1, stronger effect = lower value 0.981 | locus YBR023C, strain chs3, stronger effect = lower value 0.981 | locus YBR171W, strain sec66, stronger effect = lower value 0.957 | locus YBR231C, strain swc5, stronger effect = lower value 0.974 | locus YBR279W, strain paf1, stronger effect = lower value 0.981 | locus YCL011C, strain gbp2, stronger effect = lower value 0.954 | locus YCL016C, strain dcc1, stronger effect = lower value 0.962 | locus YCL061C, strain MRC1, stronger effect = lower value 0.966 | locus YCL069W, strain vba3, stronger effect = lower value 0.986 | locus YCR088W, strain abp1, stronger effect = lower value 0.996 | locus YDL005C, strain med2, stronger effect = lower value 0.973 | locus YDL040C, strain nat1, stronger effect = lower value 0.994 | locus YDR001C, strain nth1, stronger effect = lower value 0.973 | locus YDR069C, strain doa4, stronger effect = lower value 0.958 | locus YDR137W, strain rgp1, stronger effect = lower value 0.975 | locus YDR159W, strain sac3, stronger effect = lower value 0.966 | locus YDR195W, strain ref2 1.02 | locus YDR297W, strain sur2, stronger effect = lower value 0.979 | locus YDR334W, strain swr1, stronger effect = lower value 0.911 | locus YDR335W, strain msn5, stronger effect = lower value 0.976 | locus YDR392W, strain spt3, stronger effect = lower value 0.962 | locus YEL003W, strain gim4, stronger effect = lower value 0.988 | locus YEL037C, strain rad23, stronger effect = lower value 0.988 | locus YEL061C, strain CIN8 (second series), stronger effect = lower value 0.971 | locus YER015W, strain faa2, stronger effect = lower value 0.987 | locus YER016W, strain bim1, stronger effect = lower value 0.983 | locus YER111C, strain swi4, stronger effect = lower value 0.971 | locus YER155C, strain BEM2 (second series), stronger effect = lower value 0.962 | locus YFR010W, strain ubp6, stronger effect = lower value 0.958 | locus YGL167C, strain pmr1, stronger effect = lower value 0.956 | locus YGL173C, strain kem1, stronger effect = lower value 0.956 | locus YGL227W, strain vid30, stronger effect = lower value 0.97 | locus YGL240W, strain doc1, stronger effect = lower value 0.959 | locus YGL253W, strain hxk2, stronger effect = lower value 0.965 | locus YHR013C, strain ard1, stronger effect = lower value 0.962 | locus YHR027C, strain rpn1, stronger effect = lower value 0.944 | locus YHR030C, strain SLT2, stronger effect = lower value 0.894 | locus YHR079C, strain IRE1, stronger effect = lower value 0.891 | locus YHR142W, strain chs7, stronger effect = lower value 0.928 | locus YJL092W, strain hpr5, stronger effect = lower value 0.966 | locus YJL095W, strain BCK1 (second series), stronger effect = lower value 0.989 | locus YJL095W, strain BCK1, stronger effect = lower value 0.893 | locus YJL115W, strain asf1, stronger effect = lower value 0.945 | locus YJL129C, strain trk1, stronger effect = lower value 0.987 | locus YJL154C, strain vps35, stronger effect = lower value 0.975 | locus YJL164C, strain tpk1, stronger effect = lower value 1 | locus YJL166W, strain qcr8, stronger effect = lower value 0.969 | locus YJL187C, strain SWE1, stronger effect = lower value 0.982 | locus YJR066W, strain TOR1, stronger effect = lower value 0.863 | locus YKL160W, strain elf1, stronger effect = lower value 0.965 | locus YKR026C, strain gcn3, stronger effect = lower value 0.978 | locus YLL001W, strain dnm1, stronger effect = lower value 0.948 | locus YLL026W, stronger effect = lower value 0.982 | locus YLL041C, strain sdh2, stronger effect = lower value 0.966 | locus YLR027C, strain aat2, stronger effect = lower value 0.967 | locus YLR221C, strain rsa3, stronger effect = lower value 0.927 | locus YLR258W, strain gsy2, stronger effect = lower value 0.989 | locus YLR262C, strain YPT6 (second series), stronger effect = lower value 0.998 | locus YLR320W, strain mms22, stronger effect = lower value 0.943 | locus YLR342W, strain FKS1, stronger effect = lower value 0.972 | locus YLR357W, strain rsc2, stronger effect = lower value 0.969 | locus YLR370C, strain arc18, stronger effect = lower value 0.949 | locus YLR384C, strain iki3, stronger effect = lower value 0.958 | locus YML120C, strain ndi1, stronger effect = lower value 0.948 | locus YMR058W, strain fet3, stronger effect = lower value 0.951 | locus YMR125W, strain sto1, stronger effect = lower value 0.98 | locus YMR129W, stronger effect = lower value 0.988 | locus YMR205C, strain PFK2, stronger effect = lower value 0.967 | locus YMR231W, strain pep5, stronger effect = lower value 0.987 | locus YNL071W, strain lat1, stronger effect = lower value 0.988 | locus YNL183C, strain NPR1, stronger effect = lower value 0.84 | locus YNL209W, strain ssb2, stronger effect = lower value 0.975 | locus YNL248C, strain rpa49, stronger effect = lower value 0.966 | locus YNL322C, strain KRE1 (second series), stronger effect = lower value 0.933 | locus YNR049C, strain mso1, stronger effect = lower value 0.955 | locus YOR001W, strain rrp6, stronger effect = lower value 0.965 | locus YOR070C, strain gyp1, stronger effect = lower value 0.985 | locus YOR080W, strain dia2, stronger effect = lower value 0.963 | locus YOR083W, strain WHI5, stronger effect = lower value 0.961 | locus YOR106W, strain vam3, stronger effect = lower value 0.923 | locus YOR265W, strain rbl2, stronger effect = lower value 0.981 | locus YOR270C, strain vph1, stronger effect = lower value 0.98 | locus YOR290C, strain snf2, stronger effect = lower value 0.907 | locus YPL051W, strain arl3, stronger effect = lower value 0.989 | locus YPL078C, strain atp4, stronger effect = lower value 0.974 | locus YPL106C, strain sse1, stronger effect = lower value 0.962 | locus YPL240C, strain hsp82, stronger effect = lower value 0.996 | locus YPL256C, strain CLN2, stronger effect = lower value 0.855
active: locus YLR113W, strain HOG1, stronger effect = lower value 0.78 | locus YOR231W, strain MKK1, stronger effect = lower value 0.86
